Hits are enriched below; roughly 4.7% of the tested compounds scored in any of these assays.
SKKanGAS inh – SKKanGAS growth inhibition; AID 1662; S. pyogenes SKKanGAS, kanamycin growth, BacTiter-Glo, 6 h; 1.3% of 300,000 active; inhibition, % at 7.5 µM;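 active = mean replicate score, as percent of positive control median, at least 50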;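 note: strain carries kanamycin resistance gene driven by streptokinase promoter and grows in 40 µg/ml kanamycin; loss of luminescence reflects streptokinase promoter inhibition or plain growth inhibition; 0% = median of DMSO wells and 100% = positive control at its reference dose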
TIM10 inh – TIM10 yeast growth inhibition | inhibition, % at 10 µM | 1.4% of 330,000 active | S. cerevisiae TIM10 strain growth, BacTiter-Glo luminescence, 24 h;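 active = inhibition of 40% or more at the single tested concentration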;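 note: wild-type TIM10 isogenic control strain grown at permissive 25 °C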
tim10-1 inh – inhibits growth of tim10-1 mutant yeast; S. cerevisiae tim10-1 ts strain growth, BacTiter-Glo, 24 h; inhibition, % at 20 µM; 2.2% of 330,000 active; AID 463190;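 active = inhibition of at least 40%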;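 note: mutant grown at 25 °C; 0% = DMSO wells with yeast and 100% = wells holding no yeast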
EBI2 block – EBI2 (human) antagonism. EBI2 beta-arrestin recruitment, luminescence, 7a,25-OHC stimulated. 0.81% of 360,000 active. inhibition, % at 5 µM; in the data active = inhibition above about 38%;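 note: enzyme fragment complementation signal reports receptor beta-arrestin coupling in cells; 0% = agonist plus DMSO wells and 100% = wells without agonist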
Target sequence (P32249 whole entry, looked up, the tested form may be a part): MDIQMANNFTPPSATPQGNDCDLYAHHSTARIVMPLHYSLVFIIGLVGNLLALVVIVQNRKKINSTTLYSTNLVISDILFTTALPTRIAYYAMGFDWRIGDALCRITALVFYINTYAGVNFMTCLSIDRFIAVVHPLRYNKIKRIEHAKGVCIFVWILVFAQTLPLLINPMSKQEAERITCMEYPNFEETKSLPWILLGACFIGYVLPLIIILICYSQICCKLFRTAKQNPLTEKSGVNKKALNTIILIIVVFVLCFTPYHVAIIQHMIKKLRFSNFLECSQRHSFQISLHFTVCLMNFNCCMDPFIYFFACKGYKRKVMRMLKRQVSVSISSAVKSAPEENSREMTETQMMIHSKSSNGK
PfHsp90 yeast 2 – growth inhibition of yeast expressing Plasmodium Hsp90; S. cerevisiae expressing PfHsp90, BacTiter-Glo ATP, 48 h; yeast lacking PDR1 and PDR3 efflux regulators; AID 504621; inhibition, % at 9.4 µM; 0.32% of 310,000 active;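 active = every replicate shows inhibition above about 80%, whatever the replicate mean, limit read from the data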;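 note: 0% = DMSO neutral controls and 100% = 20 µM radicicol positive controls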
tim23-1 inh – tim23-1 yeast growth inhibition; S. cerevisiae tim23-1 growth, BacTiter-Glo luminescence, 24 h; inhibition, % at 20 µM; 1.3% of 330,000 active; AID 463212;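 active = growth inhibition of the mutant yeast at or above 50%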;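 note: temperature-sensitive mutant grown at 25 °C; plate controls were DMSO-treated mutant yeast for no effect and medium wells lacking yeast for full effect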
tim10-1 conf – tim10-1 yeast growth inhibition, confirmed; shares compounds with tim10-1 inh; inhibition, % at 20 µM; S. cerevisiae tim10-1 ts strain growth, BacTiter-Glo, 24 h; AID 463213; 56% of 7,400 active;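 active = inhibition of yeast growth at or above a set limit in either of two repeat tests at 20 µM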;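 note: tim10-1 mutant grown at permissive 25 °C to find synthetic lethal compounds; 0% = DMSO yeast wells and 100% = medium wells without yeast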
tim10 confirm – confirmation of TIM10 yeast growth inhibitors; shares compounds with TIM10 inh; S. cerevisiae tim10 strain growth, BacTiter-Glo luminescence, 24 h; inhibition, % at 10 µM; 63% of 4,600 active;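 active = inhibition of yeast growth at or above a set limit in either of two replicates at 10 µM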;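 note: this counterscreen used the strain with wild-type TIM10; 0% = yeast with DMSO and 100% = medium wells lacking yeast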
EBI2 conf – confirmation of human EBI2 receptor antagonists; inhibition, % at 5 µM; EBI2 beta-arrestin luminescence, 7a,25-OHC antagonism; 29% of 2,400 active; shares compounds with EBI2 block;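 active = inhibition of at least 50%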
EBI2 ag – counter-screen for EBI2 antagonists: EBI2 agonist activity; AID 652000; shares compounds with EBI2 block; activation, % at 5 µM; 2,400 tested, under 10 active; EBI2-expressing cells, agonist mode, luminescence, 60 min; 0% vehicle, 100% 7α,25-dihydroxycholesterol control;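 active = activation of at least 50%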
bGal cs – counter-screen for EBI2 antagonists: E. coli beta-galactosidase inhibition; AID 652176; purified beta-galactosidase, luminescent Galacton Star, 15 min; shares compounds with EBI2 block; inhibition, % at 5 µM; 1% of 2,400 active;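 active = replicate-average signal at least 3 plate SD below neutral wells, shown as high inhibition, flagging enzyme-inhibiting false positives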;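 note: 0% = DMSO wells with enzyme and 100% = wells lacking enzyme; higher means stronger loss of beta-gal luminescence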
Active calls of the source: *.

For CSC1=NC(C)(C)C=C(/C=C/c2ccc(Cl)cc2Cl)N1 the results were SKKanGAS inh -17, TIM10 inh 24, tim10-1 inh 38, EBI2 block 15, PfHsp90 yeast 2 9 and tim23-1 inh 44.
Screening COc1ccc(S(=O)(=O)N2CCN(C(=O)c3cnc(C)cn3)CC2)cc1 returned SKKanGAS inh -1, TIM10 inh -13, tim10-1 inh -11, EBI2 block -1, PfHsp90 yeast 2 14 and tim23-1 inh -7.
Screening COc1ccc(NC(=O)/C(C#N)=C/c2c(C)nn(-c3ccc(F)cc3)c2Cl)cc1OC returned SKKanGAS inh -4, TIM10 inh 49*, tim10-1 inh 51*, EBI2 block 70*, PfHsp90 yeast 2 -7, tim23-1 inh 44, tim10-1 conf 45*, tim10 confirm 42*, EBI2 conf 53*, EBI2 ag 0 and bGal cs -13.
For O=C(c1cc2ccccc2o1)N1CCN(S(=O)(=O)c2ccccc2)CC1 the results were TIM10 inh 12, tim10-1 inh 43*, EBI2 block 75*, PfHsp90 yeast 2 22, tim23-1 inh 34, tim10-1 conf 27, EBI2 conf 41, EBI2 ag 1 and bGal cs 6.
For O=C(Nc1cccc(C(F)(F)F)c1)N1CCC(c2nc(-c3ccc(F)cc3)no2)CC1 the results were SKKanGAS inh 36, TIM10 inh 7, tim10-1 inh 42*, EBI2 block 43*, tim23-1 inh 30, tim10-1 conf 39*, EBI2 conf 6, EBI2 ag -1 and bGal cs -11.
O=C(COc1ccccc1)NC(=S)N1CCc2ccccc21 was read as SKKanGAS inh 11, TIM10 inh 41*, tim10-1 inh 43*, EBI2 block 1, PfHsp90 yeast 2 -6, tim23-1 inh 43, tim10-1 conf 18 and tim10 confirm -23.
CCn1c(CC(=O)Nc2ccccc2)n[nH]c1=S was read as SKKanGAS inh 3, TIM10 inh -14, tim10-1 inh 16, EBI2 block 2 and tim23-1 inh -1.
`CC(C)(C)c1ccc(CC(=O)N2CCC2(C)C(=O)NCc2ccc(Cl)cc2)cc1` (configuration not stated) gave EBI2 block 7.
For Cc1ccc(N2CC(C(=O)Nc3cccc(S(=O)(=O)N4CCOCC4)c3)CC2=O)cc1 (configuration not stated) the results were EBI2 block 0.
Screening Cc1ccc(-c2cc(C(F)F)n3ncc(C(=O)N4CCc5ccccc5C4)c3n2)cc1 returned SKKanGAS inh -2, TIM10 inh 34, tim10-1 inh 34, EBI2 block 35, PfHsp90 yeast 2 9 and tim23-1 inh 12.

Source: PubChem
